According to PubChem BioAssay AID504834 (National Center for Advancing Translational Sciences (NCATS), 2011):
About 22,000 (6.9%) of roughly 320,000 compounds were called active. A call without a number means that no potency is given here. About 27% were inconclusive and are not listed. The call rests on the fitted dose curve; in most records, active means well fitted inhibition curve with a large enough effect; inconclusive means small, poorly fitted or top-dose-only effect, or another doubt; inactive means no such curve, though single readings can be large or run the other way. The full list was thinned out, with actives kept by preference.

Assay: Primary qHTS for delayed death inhibitors of the malarial parasite plastid, 96 hour incubation
Conditions: P. falciparum luciferase reporter growth; series mostly up to 28.7 µM
Procedure, shortened: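 96 h incubation, 37 C, 5% CO2, of luciferase-reporter P. falciparum-infected RBCs (2% hematocrit, 0.05% parasitemia final) with test compounds; endpoint luminescence.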
Potency means the concentration at half of the fitted maximal effect.

Structure (SMILES)	Potency
CCOC(=O)CCNC(=O)N1CCCC(C(=O)c2ccccc2SC)C1 (centres undefined)	inactive
COCCn1c(SCC(=O)Nc2ccc3c(c2)CCC3)nc2ccccc2c1=O	inactive
Cc1cccc(NC(=O)CN2CCN(CC(=O)NCC3(N4CCCCC4)CCCCC3)CC2)c1C	inactive
COC(=O)C1(C)NC(c2ccccc2OC)C2C(=O)N(c3ccccc3)C(=O)C21 (centres undefined)	inactive
CCOC(=O)CNC(=O)c1nn(-c2cccc(OC)c2)c(=O)c2ccccc12	inactive
CC(C)(C)N(CC#CCC(O)(c1ccccc1)C1CCCC1)CCO (centres undefined)	inactive
CCOC(=O)C1CCN(C(=O)C2CCN(S(=O)(=O)c3c(C)noc3C)CC2)CC1	4.15 µM (active)
CCc1[nH]nc(C(=O)N2CCCC(CO)(Cc3ccc(F)cc3F)C2)c1C (centres undefined)	inactive
CCCCn1c(N)c(N(CCC(C)C)C(=O)COC(=O)c2cccnc2OCC)c(=O)[nH]c1=O	inactive
c1ccc(C2CCC(N3CCC(N4CCCCC4)CC3)CC2)cc1 (centres undefined)	2.62 µM (active)
CN1CCN(c2ncc3c(n2)CC(c2ccccc2F)CC3=O)CC1 (centres undefined)	inactive
CCCCC(=O)Nc1ccc(C(=O)Nc2cc(C(F)(F)F)ccc2Cl)cc1	inactive
COC(=O)c1ccccc1NC(=O)C1CCN(C(=O)N2CCOc3ccccc32)CC1	inactive
CC(=O)Nc1ccc(NC(=O)CN2C(=O)COc3ccc(S(=O)(=O)N4CCCCC4)cc32)cc1	inactive
O=C1CCCN1CCCNc1ncnc2c1[nH]c1ccccc12	inactive
CC(CN1CCOCC1)OC(=O)c1ccc(Cl)cc1Cl (centres undefined)	inactive
COCCCNC(=O)C1CC(=O)N(c2ccc(C)cc2)C1 (centres undefined)	11.7 µM (active)
COC(=O)c1ccc(COC(=O)c2cnc(Cl)c(Cl)c2)cc1	inactive
c1ccc2cc3c(NCCN4CCOCC4)ccnc3cc2c1	0.165 µM (active)
CC(C)(C)n1nnnc1C(c1ccc(F)cc1)N1CCN(Cc2ccc3c(c2)OCO3)CC1 (centres undefined)	inactive
O=S(=O)(c1ccc2c(c1)OCCO2)N1CCc2ccccc21	inactive
COc1ccc2c(c1)c1nc3n(c(=O)c1n2CC(=O)Nc1ccccc1)CCS3	inactive

Structure (SMILES)	Potency
COc1ccc(NC(=O)CN2C(=O)CSc3ccc(S(=O)(=O)N4CCC(C)CC4)cc32)cc1	inactive
CCOC(=O)C1CN(S(=O)(=O)c2ccc(OC)cc2)c2cc(Cl)ccc2O1 (centres undefined)	inactive
COC(=O)c1ccc(CNC(=O)C2CCC(=O)N(Cc3cccc(F)c3)C2)cc1 (centres undefined)	inactive
O=C(NCCCN1CCCCCC1)C1CC(=O)N(C2CCCC2)C1 (centres undefined)	3.7 µM (active)
COc1ccc(CCNC(=O)CSc2nc(-c3ccc(OC)c(OC)c3)ccc2C#N)cc1	10.4 µM (active)
O=C(NCCc1ccccc1)Oc1ccc(Cl)cc1	inactive
COc1ccc(Cc2nc(-c3ccccn3)no2)cc1OC	inactive
C=C(C)COc1ccc(-c2n[nH]c(C)c2-c2ccccc2OC)c(O)c1	11.7 µM (active)
O=C(NCCN1CCOCC1)c1cc(Sc2cccc(Cl)c2)nc2ccccc12	5.22 µM (active)
COc1ccc(CCNC(=O)COC(=O)C2CCCCC2)cc1	inactive
CN(C)S(=O)(=O)c1cccc(NC(=O)COC(=O)c2cc(=O)[nH]c(=O)[nH]2)c1	inactive
COc1ccc(S(=O)(=O)N2CCOC23CCN(S(=O)(=O)c2ccc([N+](=O)[O-])cc2)CC3)cc1	11.7 µM (active)
C#CC(C)(C)NC(=O)c1cnc(-c2ccccc2)nc1-c1ccccc1	inactive
NS(=O)(=O)c1ccccc1NC(=O)c1c(O)c2ccccc2[nH]c1=O	inactive
O=C(c1ccccc1-c1ccccc1)N1CCOCC1	inactive
C=Cc1ccc(C(=O)N2CCCC(CCC(=O)N3CCN(c4ccccn4)CC3)C2)cc1 (centres undefined)	inactive
CCCCN1CCNC1=S	inactive
CCc1nnc(NC(=O)CCC(=O)N2CCN(c3cc(C)ccc3C)CC2)s1	inactive
CCOc1ccc(C(=O)CCN2CCOCC2)cc1	inactive
CN(C(=O)CN1C(=O)CCSc2ccc(S(=O)(=O)N3CCCC3)cc21)c1ccccc1	inactive
Cc1ccc(CN(CC(=O)NC2CCCCC2)C(=O)c2csnn2)cc1	inactive
O=C(COC(=O)c1ccccc1Br)Nc1nnc(-c2ccccc2)o1	inactive

Structure (SMILES)	Potency
NS(=O)(=O)c1cc(C(=O)OCC(=O)NNC(=O)c2ccccc2)ccc1Cl	inactive
N#Cc1cccc(NC(=O)C2CCCN(C(=O)c3ccc(Cl)cc3)C2)c1 (centres undefined)	9.28 µM (active)
COc1ccc(S(=O)(=O)N2CCCCC2)cc1Br	inactive
CCC1(c2ccccc2)C(=O)NC(=O)N(C)C1=O (centres undefined)	15.1 µM (active)
O=C(CN1CCC(O)(c2cccc(C(F)(F)F)c2)CC1)NCCc1ccccc1	inactive
COc1ccc(Sc2nc(-c3ccccc3)ncc2OC)cc1	inactive
CCc1nc(SCC(=O)NNC(=O)c2ccc(C)cc2)c2ccccc2n1	inactive
CCOc1ccc(N(C)Cc2cc(=O)oc3ccc(OC)cc23)cc1	inactive
Cc1ccc(S(=O)(=O)N(CC(O)CN2C(=O)NC(C)(C)C2=O)c2cccc([N+](=O)[O-])c2)cc1 (centres undefined)	inactive
O=C(Nc1ccccc1[N+](=O)[O-])C1C(c2ccccc2)=C1c1ccccc1	13.1 µM (active)
Cc1ccc(C(=O)N2CCN(C3CCCCC3)CC2)s1	inactive
COC(=O)c1ccc(NS(=O)(=O)c2cc3c4c(c2)C(C)C(=O)N4CCC3)cc1 (centres undefined)	inactive
O=C(C1CCN(S(=O)(=O)c2ccc(Br)s2)CC1)N1CCN(C2CCCCC2)CC1	4.65 µM (active)
COc1ccc(S(=O)(=O)NC(C)C(=O)NCc2ccncc2)cc1Cl (centres undefined)	inactive
COc1ccc(C(=O)NC(=S)NC2CCCCC2)cc1	inactive
c1ccc(-c2ccc(OCCN3CCOCC3)cc2)cc1	inactive
C=CCN1C2CCCC1CC(NC(=S)Nc1cccc(OC)c1)C2 (centres undefined)	inactive
CC1(C)Cc2c(sc3nc4n(c(=N)c23)CCCCC4)CO1	inactive
Cc1ccc(C(=O)NC(=S)NCCN2CCOCC2)cc1	inactive
CC(=O)c1ccc(N2CCN(C(=O)c3ccc(Cl)c(S(=O)(=O)NC4CC4)c3)CC2)c(F)c1	inactive
COc1ccc(N(C)S(=O)(=O)c2ccc3c(c2)CC(C)N3C(=O)C2CC2)c(OC)c1 (centres undefined)	inactive
CCn1c(=O)c(=O)n(CC)c2cc(S(=O)(=O)N3CCc4ccccc43)ccc21	13.1 µM (active)

Structure (SMILES)	Potency
Cn1nc(-c2ccccc2)c(CO)c1Sc1ccccc1	inactive
CCOC(=O)C1=C(C)NC(=O)NC1c1ccccc1 (centres undefined)	inactive
Cc1cccc(OCC(=O)Nc2ccccc2F)c1	inactive
CCn1c(SCC(=O)Nc2ccc(C)cc2)nc2nc3c(cc2c1=O)CCCC3	14.7 µM (active)
COc1ccc(C(=O)NC2CC2)cc1OC1CCN(Cc2ccc(SC)cc2)CC1	inactive
CCOc1ccccc1N(CC(=O)Nc1ccccc1C(=O)OC)S(C)(=O)=O	inactive
NS(=O)(=O)c1cccc(NC(=O)CC23CC4CC(CC(Br)(C4)C2)C3)c1	inactive
O=C(O)c1ccc(F)c(S(=O)(=O)Nc2ccccc2)c1	inactive
CC(=O)N1N=C(c2ccncc2)OC1(Cc1ccccc1)Cc1ccccc1	11.7 µM (active)
C[N+](C)(C)CCNC(=O)c1cc[n+](Cc2ccccc2)c(/C=N/O)c1	inactive
CCc1noc(C)c1C(=O)N1CCN(S(=O)(=O)c2cccc(C(F)(F)F)c2)CC1	inactive
O=C(CN1CCC(O)(c2ccccc2)CC1)Nc1ccc2c(c1)OCCO2	inactive
O=[N+]([O-])c1cccc(S(=O)(=O)N2CCCCCC2)c1	inactive
COC(=O)c1c(NC(=O)COc2ccc(Cl)cc2Cl)sc2c1CC(C)(C)NC2(C)C	6.57 µM (active)
O=[N+]([O-])c1ccc(C=Nc2ccc(Cl)cc2Cl)s1	inactive
O=C(NC(=S)Nc1ccc(Cl)cc1Cl)C1CC1	inactive
C=CCN1C(=O)C(O)(CC(=O)c2ccccn2)c2ccccc21 (centres undefined)	inactive
COc1ccc(-c2nnc(SCC(=O)Nc3cccnc3Cl)n2C)cc1	inactive
O=C(CSc1c2c(nc3ccc(Cl)cc13)CCCC2)NCc1ccco1	9.28 µM (active)
CC(C)(C)C(=O)Nc1ccc(-c2cn3cccnc3n2)cc1	inactive
CCCn1c(N)c(C(=O)CSc2nc3ccccc3c(=O)n2-c2ccc(OC)cc2)c(=O)[nH]c1=O	inactive
Cc1ccc(-n2c(SCC(=O)NCc3ccc4c(c3)OCO4)nnc2-c2cccnc2)c(C)c1	9.28 µM (active)

Structure (SMILES)	Potency
COc1ccc(C(=O)Nc2ccc(C(=O)NCC3CCCO3)cc2)c(OC)c1OC (centres undefined)	inactive
Cc1ccn2c(=O)nc(SCC(=O)NCc3ccc4c(c3)OCO4)nc2c1	inactive
Cc1ccc(-n2cnc3ncnc(-c4ccccc4)c32)cc1	inactive
CCCCN(CC(=O)Nc1cccc(S(=O)(=O)N2CCCC2)c1)Cc1nc2ccccc2c(=O)[nH]1	5.86 µM (active)
Nc1cccc(S(=O)(=O)Nc2ccc(SC(F)F)cc2)c1	inactive
Cc1cc(NC(=O)CCC(=O)N(CC(=O)NC2CCCC2)c2ccc(F)cc2)no1	inactive
O=C(CNC(=O)c1ccccc1)Oc1ccc([N+](=O)[O-])cc1	inactive
Cc1noc(C)c1C(=O)N1CCOCC1	inactive
COCCn1c(SCC(=O)Nc2nc(C)cs2)nnc1C(C)C	inactive
O=C(C1CC1)N1N=C(c2ccc(Br)cc2)CC1(O)C(F)(F)F (centres undefined)	inactive
O=C(NCCN1CCOCC1)/C(=C/c1ccc(F)cc1)NC(=O)c1ccccc1	inactive
CCOc1ccccc1NC(=O)C1CCC(CNc2c(N3CCOCC3)c(=O)c2=O)CC1 (centres undefined)	inactive
COc1cc(N2C(=O)CSC2=S)cc(OC)c1OC	inactive
CN1C(=O)c2ccc(C(=O)Nc3ccc(Br)cn3)cc2C1=O	inactive
CCOc1ccc(N/C=C/C(=O)c2cc(OC)c(OC)c(OC)c2)cc1	inactive
CCC(CC)NC(=O)/C=C/c1cccc([N+](=O)[O-])c1	inactive
COc1ccc(NC(=O)COc2ccc(C(=O)c3ccc(F)cc3)cc2)cc1S(N)(=O)=O	inactive
Cc1ccc(-c2nn(C(C)(C)C)c3ncnc(N)c23)cc1	2.33 µM (active)
CCOC(=O)Cn1c(SC)nc2sc3c(c2c1=O)CC(C)(C)OC3	inactive
CCOc1ccc(C(=O)Nc2c3c(nn2-c2ccccc2)CS(=O)(=O)C3)cc1	inactive
CCN(C(=O)CSc1nnnn1-c1ccccc1OC)C1CCS(=O)(=O)C1 (centres undefined)	inactive
